The nature of assay [1]: small molecules captured by biotinylated probe aFSTL3 – biochemical, small-molecule microarray, fluorescence 635/667, stem cell growth factor project, primary screen (AID 1064).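 Also: measures binding of the biotinylated anti-FSTL3 antibody to printed compounds.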 Conditions: higher = more signal.
A short description of assay [2]: binders from COS7 lysate, DM2A8 probe, primary screen, torsin A project, cell lysate, small-molecule microarray, fluorescence 635/667 (AID 1065). Conditions: higher = more signal, COS7 lysate expressing mutant human TOR1A.
Assay [3] can be described thus: small molecules captured by biotinylated probe aFGF2 – biochemical, small-molecule microarray, fluorescence 635/667, stem cell growth factor project, primary screen (AID 1067).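 Also: measures binding of biotinylated aFGF2 protein to printed compounds on slides; z-score merges feature fluorescence and signal-to-noise across triplicate slides.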 Particulars: higher = more signal.
Assay [4] in a line: small molecules captured by biotinylated probe aFGF10 – biochemical, small-molecule microarray, fluorescence 635/667, stem cell growth factor project, primary screen (AID 1071).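 Also: score merges 667 nm spot intensity and signal to noise from triplicate slides.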 Conditions: higher = more signal.
Assay [5] addresses Neurogenic locus notch homolog protein 2 (Homo sapiens) (UniProt Q04721). As to the kind of experiment: small molecules binding Notch2 protein – biochemical, small-molecule microarray, 635 nm fluorescence, stem cell growth factors, primary screen (AID 1073). Conditions: higher = more signal.
Assay [6] addresses Pro-neuregulin-1, membrane-bound isoform (Homo sapiens) (UniProt Q02297). Description: small molecules binding neuregulin-1 protein – biochemical, small-molecule microarray, fluorescence 635/667, psychiatric disease protein project, primary screen (AID 1075).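 Also: score combines 667 nm spot fluorescence with signal to noise.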 Conditions: NRG1 binding, 635 nm fluorescence, higher = more signal.
For assay [7], the system named is Neuregulin-1 EGF-like domain. As to the kind of experiment: small molecules binding NRG1 EGF domain – biochemical, small-molecule microarray, 635 nm fluorescence, primary screen (AID 1081).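 Also: binding of the protein to compounds printed on small-molecule microarray slides.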 Conditions: higher = more signal.
Assay [8] in a line: FRG1 expression reporter modulators in myotubes – cell-based, C2C12 myotubes, firefly/Renilla luciferase, luminescence, FRG1 inhibition for FSHD, primary screen (AID 1084). Particulars: FRG1 promoter luciferase, higher = more signal, called active from +8 up or from −8 down.
Assay [9] in a line: small molecules captured by biotinylated probe aFST – biochemical, small-molecule microarray, fluorescence 635/667, stem cell growth factor project, primary screen (AID 1086).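 Also: score merges 667 nm fluorescence with signal-to-noise of each printed compound spot.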 Particulars: higher = more signal.
Assay [10] is described as follows: binders of probe aHhip on microarray, primary screen, stem cell growth factor project, biochemical, small-molecule microarray, fluorescence 635/667 (AID 1087).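 Also: score merges spot fluorescence at 667nm with spot signal to noise ratio.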 Conditions: higher = more signal.

Molecules are shown by their SMILES. Calls of active or inactive are those of the source.

Sequence of Pro-neuregulin-1, membrane-bound isoform (Homo sapiens) (Q02297 whole entry, looked up, the tested form may be a part, canonical isoform): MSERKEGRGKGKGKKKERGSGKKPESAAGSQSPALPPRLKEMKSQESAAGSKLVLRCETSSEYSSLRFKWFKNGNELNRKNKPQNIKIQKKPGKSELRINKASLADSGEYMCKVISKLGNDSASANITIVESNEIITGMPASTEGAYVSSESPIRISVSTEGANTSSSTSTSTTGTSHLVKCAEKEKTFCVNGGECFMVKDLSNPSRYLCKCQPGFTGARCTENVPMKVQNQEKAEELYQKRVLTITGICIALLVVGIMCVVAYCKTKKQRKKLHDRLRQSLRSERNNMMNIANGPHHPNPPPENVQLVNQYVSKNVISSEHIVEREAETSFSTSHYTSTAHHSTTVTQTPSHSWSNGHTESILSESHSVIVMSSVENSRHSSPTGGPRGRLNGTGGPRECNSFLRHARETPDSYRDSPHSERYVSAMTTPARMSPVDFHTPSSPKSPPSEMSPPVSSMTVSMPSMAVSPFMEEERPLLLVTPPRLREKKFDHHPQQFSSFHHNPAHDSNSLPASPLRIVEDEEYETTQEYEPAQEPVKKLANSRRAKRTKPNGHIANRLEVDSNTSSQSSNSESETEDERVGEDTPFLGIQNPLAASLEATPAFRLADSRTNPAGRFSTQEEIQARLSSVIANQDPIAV
Sequence of Neurogenic locus notch homolog protein 2 (Homo sapiens) (Q04721 whole entry, looked up, canonical isoform): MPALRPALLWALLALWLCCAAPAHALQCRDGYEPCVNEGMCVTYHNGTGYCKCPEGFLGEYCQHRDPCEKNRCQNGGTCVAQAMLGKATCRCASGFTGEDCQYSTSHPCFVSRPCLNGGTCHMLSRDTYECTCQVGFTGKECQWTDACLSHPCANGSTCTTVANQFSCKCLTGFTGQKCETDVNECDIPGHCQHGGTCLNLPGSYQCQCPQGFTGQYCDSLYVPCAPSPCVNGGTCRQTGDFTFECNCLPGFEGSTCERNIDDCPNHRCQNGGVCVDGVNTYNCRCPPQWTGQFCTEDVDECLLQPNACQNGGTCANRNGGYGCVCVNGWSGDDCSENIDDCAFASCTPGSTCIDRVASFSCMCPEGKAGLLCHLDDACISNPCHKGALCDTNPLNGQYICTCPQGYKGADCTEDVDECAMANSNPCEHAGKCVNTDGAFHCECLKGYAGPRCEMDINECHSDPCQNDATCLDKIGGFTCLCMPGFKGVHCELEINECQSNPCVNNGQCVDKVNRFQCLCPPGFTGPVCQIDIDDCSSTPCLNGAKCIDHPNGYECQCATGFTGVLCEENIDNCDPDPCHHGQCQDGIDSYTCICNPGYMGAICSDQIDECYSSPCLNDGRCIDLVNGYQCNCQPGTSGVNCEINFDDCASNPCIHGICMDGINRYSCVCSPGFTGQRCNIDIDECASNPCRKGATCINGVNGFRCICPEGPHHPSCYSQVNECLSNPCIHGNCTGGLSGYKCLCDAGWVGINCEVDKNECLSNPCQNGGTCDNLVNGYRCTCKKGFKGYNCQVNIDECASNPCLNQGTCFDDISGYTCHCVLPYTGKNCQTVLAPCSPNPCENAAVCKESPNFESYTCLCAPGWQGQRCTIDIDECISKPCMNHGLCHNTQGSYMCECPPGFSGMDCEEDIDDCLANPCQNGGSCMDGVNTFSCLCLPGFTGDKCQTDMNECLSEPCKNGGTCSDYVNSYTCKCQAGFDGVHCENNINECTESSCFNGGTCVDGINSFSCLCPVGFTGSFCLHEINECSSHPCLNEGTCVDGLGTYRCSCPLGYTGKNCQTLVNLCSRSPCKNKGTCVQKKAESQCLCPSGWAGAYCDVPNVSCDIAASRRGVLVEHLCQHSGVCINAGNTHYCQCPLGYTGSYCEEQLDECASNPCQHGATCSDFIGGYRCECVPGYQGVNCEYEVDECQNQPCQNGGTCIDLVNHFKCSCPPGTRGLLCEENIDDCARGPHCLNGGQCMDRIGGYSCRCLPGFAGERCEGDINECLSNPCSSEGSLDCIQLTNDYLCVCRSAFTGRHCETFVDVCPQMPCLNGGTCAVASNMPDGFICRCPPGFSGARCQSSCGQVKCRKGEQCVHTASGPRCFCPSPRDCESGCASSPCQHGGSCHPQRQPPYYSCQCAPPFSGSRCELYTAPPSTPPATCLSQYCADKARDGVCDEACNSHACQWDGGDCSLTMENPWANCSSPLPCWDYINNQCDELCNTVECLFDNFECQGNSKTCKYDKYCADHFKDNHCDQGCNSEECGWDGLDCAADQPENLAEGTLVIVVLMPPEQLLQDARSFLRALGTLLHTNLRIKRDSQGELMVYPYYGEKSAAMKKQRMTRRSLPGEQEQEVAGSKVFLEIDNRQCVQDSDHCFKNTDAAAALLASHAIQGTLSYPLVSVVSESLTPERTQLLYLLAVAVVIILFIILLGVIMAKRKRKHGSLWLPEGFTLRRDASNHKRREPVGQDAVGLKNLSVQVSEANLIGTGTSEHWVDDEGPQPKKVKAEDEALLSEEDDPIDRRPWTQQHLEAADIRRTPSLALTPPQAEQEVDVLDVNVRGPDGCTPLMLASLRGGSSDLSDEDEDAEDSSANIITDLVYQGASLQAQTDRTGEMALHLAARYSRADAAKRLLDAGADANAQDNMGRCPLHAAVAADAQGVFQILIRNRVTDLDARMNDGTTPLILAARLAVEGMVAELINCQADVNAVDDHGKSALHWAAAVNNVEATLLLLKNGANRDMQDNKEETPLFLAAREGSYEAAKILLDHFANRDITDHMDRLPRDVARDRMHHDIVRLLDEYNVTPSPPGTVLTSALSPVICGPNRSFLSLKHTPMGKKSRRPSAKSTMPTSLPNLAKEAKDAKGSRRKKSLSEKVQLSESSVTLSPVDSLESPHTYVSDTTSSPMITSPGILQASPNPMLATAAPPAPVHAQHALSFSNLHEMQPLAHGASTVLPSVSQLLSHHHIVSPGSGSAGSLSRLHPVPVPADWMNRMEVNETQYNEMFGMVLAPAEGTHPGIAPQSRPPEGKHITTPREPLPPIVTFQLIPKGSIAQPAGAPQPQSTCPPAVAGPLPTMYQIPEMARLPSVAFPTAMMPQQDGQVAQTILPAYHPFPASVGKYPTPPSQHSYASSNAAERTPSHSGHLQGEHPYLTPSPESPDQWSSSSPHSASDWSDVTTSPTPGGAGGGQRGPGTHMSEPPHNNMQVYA

As to `[N-]=[N+]=NCc1ccccc1[C@H]1OC(c2ccc(OCCCO)cc2)=N[C@@]1(CCS(=O)(=O)c1ccccc1)C(=O)NCCN1CCOCC1`, the composite z-score in assay [1] was -0.0144; in assay [2], -0.523; in assay [3], 0.126; in assay [4], 1.04; in [5], 1.67; in assay [6], 1.57. For the same compound, the composite z-score in [7] is 1.27; in [9], 1.16; in [10] it was -0.0095. Moreover, in assay [8], the z-score was 3.26 (inactive).
Turning to `COc1c(C)cc(-c2nc(-c3ccccc3)c3c(c2C)CO[Si]3(C(C)C)C(C)C)cc1C`, the composite z-score in assay [1] is -0.24; in assay [2], 0.428; in assay [3], -0.134; in [4], 0.146; in assay [5], 0.442; in [6], -0.0636. The composite z-score in assay [7] was -0.104; in assay [9], 0.0724; in assay [10], -0.0994. Moreover, the z-score in assay [8] was 0.232 (inactive).
Take `[N-]=[N+]=Nc1ccccc1C[C@]1(C(=O)N2CCCCC2)N=C(c2ccc(OCCCO)cc2)O[C@H]1c1ccccc1`: the composite z-score in assay [1] is 0.484; in [2], 0.593; in [3], -0.0332; in assay [4] it was 1.21; in [5], 1.36; in [6], 0.733. The composite z-score is 1.08 in assay [7], 0.933 in assay [9] and 0.154 in [10]. In addition, the z-score in assay [8] was -3.1 (inactive).
Regarding `COC(=O)[C@@]1(Cc2ccc(F)cc2)[C@H]2c3cc(C(=O)N(C)C)n(Cc4cccc5ccccc45)c3C[C@H]2CN1C(=O)c1ccccc1`, the composite z-score in assay [1] is 1.84; in assay [2] it was 1.71; in assay [3], 0.398; in assay [4], 1.16; in assay [5], 0.77; in assay [6] it was 1.13. Besides, the composite z-score in assay [7] stood at 1.33; in assay [9], 0.697; in assay [10], 0.727. For the same compound, the z-score in [8] is 0.255 (inactive).
For `CCCCCN1CC=CC23O[C@@H]4/C=C\CCCOC(=O)C4[C@H]2C(=O)N(CCCCCO)[C@@H]3C1=O` (stereo not given in full), the composite z-score in assay [1] is 0.239; in assay [2] it was -0.291; in assay [3] it was -0.103; in assay [4], -0.501; in [5], -0.581; in [6] it was -0.315. The composite z-score is -0.786 in assay [7], -0.841 in assay [9] and -0.164 in assay [10]. Moreover, in assay [8], the z-score is -0.225 (inactive).
For the compound `[N-]=[N+]=NCc1ccccc1[C@H]1OC(c2ccc(OCCCO)cc2)=N[C@@]1(Cc1ccccc1N=[N+]=[N-])C(N)=O`, the composite z-score in assay [1] stood at 0.0097; in assay [2] it was 0.998; in [3] it was 0.05; in assay [4], 0.995; in [5], 1.54; in [6], 1.7. Moreover, the composite z-score in assay [7] was 1.11; in assay [9] it was 1.76; in assay [10], -0.156. For the same compound, the z-score in assay [8] is 4.46 (inactive).
Regarding `CCCCC(=C=CC[C@@H](O)c1ccc(OCCO)cc1)CCO`, the composite z-score was -0.171 in assay [1]; 0.532 in [2]; -0.087 in assay [3]; 0.558 in assay [4]; -0.051 in [5]; 1.65 in assay [6]. In addition, the results for the composite z-score in assay [7], in assay [9] and in [10] were 0.922, 0.0121 and 0.176, respectively. Further, the z-score in assay [8] is -0.58 (inactive).
As to `COc1ccc(-c2cc3c(c(CCc4ccccc4)n2)[Si](C(C)C)(C(C)C)O[C@H]3c2ccccc2)cn1`, the composite z-score is -0.605 in assay [1]; -0.678 in assay [2]; -0.0754 in [3]; 0.0306 in assay [4]; 0.135 in [5]; 0.371 in assay [6]. The composite z-score in assay [7] is -0.598; in assay [9] it was 0.16; in assay [10], -0.164. Moreover, the z-score in [8] is 0.0071 (inactive).
Regarding `Cc1ccc(S[C@]2(C(=O)NC(C)C)CC(=O)N(Cc3ccccc3)[C@@H]2c2ccc(CO)cc2I)cc1`, the composite z-score in assay [1] is 1.28; in assay [2], -0.37; in [3] it was -0.0303; in [4] it was 0.176; in [5], -0.705; in [6], 0.291. Moreover, the figures for the composite z-score in assay [7], in assay [9] and in assay [10] were 0.478, -0.26 and -0.226, respectively. For the same compound, the z-score in assay [8] was -0.259 (inactive).
Take `C=CCOC(=O)[C@@H]1[C@H]2C(=O)O[C@H](c3ccccc3)[C@H](c3ccccc3)N2[C@H](c2ccc(OCCOC(=O)[C@H]3C[C@H]4C(=O)N[C@@H](CCCCN(C)C)C(=O)N4[C@H]3c3cccc(OCCO)c3)cc2)[C@@]12C(=O)Nc1ccccc12`: the composite z-score in assay [1] was 1.24; in assay [2] it was 0.596; in [3] it was 0.031; in assay [4] it was -0.629; in [5] it was -1.13; in assay [6], 1.96. Also, the composite z-score in [7] was 0.815; in assay [9], -0.651; in [10], -0.166. For the same compound, the z-score in assay [8] was 1.02 (inactive).
Consider `O=C1C2C=CC(C(O)C3CCCCC3)N(Nc3ccccc3F)C2C(=O)N1c1ccccc1` (stereo not given), for which the composite z-score in [1] was 0.967; in assay [2], 0.619; in [3], 0.257; in [4] it was 0.682; in [5], 1.66; in assay [6], 1.93. For the same compound, the values for the composite z-score in assay [7], in [9] and in assay [10] were 1.31, 1.55 and -0.0617, respectively. Further, the z-score in [8] is -0.227 (inactive).
For the compound `[N-]=[N+]=Nc1ccccc1C[C@]1(C(N)=O)COC(c2ccc(OCCCO)cc2)=N1`, the composite z-score is 1.05 in assay [1]; -0.455 in assay [2]; 0.0247 in assay [3]; 0.149 in assay [4]; 0.278 in assay [5]; 1.81 in [6]. The composite z-score is 1.34 in assay [7], 0.236 in assay [9] and -0.0618 in [10]. Moreover, the z-score in assay [8] is 3.48 (inactive).
`COC(=O)Cn1c(C(=O)N(C)C)cc2c1C[C@H]1CN(C(=O)c3ccccc3)[C@@](Cc3ccccc3)(C(=O)OC)[C@@H]21`: the composite z-score is -0.215 in [1]; -0.365 in assay [2]; -0.0493 in assay [3]; 0.0707 in assay [4]; 1.47 in assay [5]; 1.5 in assay [6]. Besides, the results for the composite z-score in [7], in assay [9] and in assay [10] were 0.641, 0.0747 and 0.12, respectively. In [8], the z-score is 1.5 (inactive).

The record behind these values is PubChem BioAssay.
